# Compound activity as filed in PubChem BioAssay.
# The sample as a whole holds a higher share of hits than the screen did.
# EZH2 inh – EZH2 (human) methyltransferase inhibition; PRC2 H3K27 methylation, DELFIA TRF, 1 h; Q15910; hit rate 0.35% among 57,000; AID 651548; inhibition, % at 12.5 µM;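 active means mean inhibition of replicates at least 50% and every single replicate also reaching 50%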;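 further: dimethyl H3K27 on biotinylated H3 21-44 peptide detected by antibody; plate controls were median neutral control wells for no effect and median positive control wells for full effect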
# Target sequence (Q15910 whole entry, looked up): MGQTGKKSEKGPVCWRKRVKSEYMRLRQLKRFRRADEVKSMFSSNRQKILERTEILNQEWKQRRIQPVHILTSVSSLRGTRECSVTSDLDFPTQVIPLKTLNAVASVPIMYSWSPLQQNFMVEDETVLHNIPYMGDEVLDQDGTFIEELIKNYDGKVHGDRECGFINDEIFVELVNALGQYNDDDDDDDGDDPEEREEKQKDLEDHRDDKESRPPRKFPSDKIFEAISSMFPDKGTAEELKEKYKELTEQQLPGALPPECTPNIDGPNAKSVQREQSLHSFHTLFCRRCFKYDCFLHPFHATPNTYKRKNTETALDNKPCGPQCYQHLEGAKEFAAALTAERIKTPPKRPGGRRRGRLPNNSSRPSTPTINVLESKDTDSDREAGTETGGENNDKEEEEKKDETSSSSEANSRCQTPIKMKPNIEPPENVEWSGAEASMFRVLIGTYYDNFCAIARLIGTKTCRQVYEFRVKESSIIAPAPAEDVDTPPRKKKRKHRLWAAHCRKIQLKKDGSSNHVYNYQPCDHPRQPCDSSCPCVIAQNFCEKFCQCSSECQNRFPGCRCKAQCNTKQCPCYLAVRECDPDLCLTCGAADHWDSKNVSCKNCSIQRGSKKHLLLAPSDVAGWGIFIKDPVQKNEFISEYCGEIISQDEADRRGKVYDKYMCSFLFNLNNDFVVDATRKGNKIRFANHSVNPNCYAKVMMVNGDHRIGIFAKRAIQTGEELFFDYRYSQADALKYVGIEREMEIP
# Starred values were filed as active, the others as inactive.
SMILES,EZH2 inh
Cn1cc(/C=N/NC(=O)c2cccc(C(=O)NO)c2)c2ccccc21,-23.5
CC(NC(=O)c1ccccc1NC(=O)C1COc2ccccc2O1)c1ccccc1 (stereo unspecified),8.8
N#Cc1c(C(F)(F)F)cc(-c2cccs2)nc1SCC(=O)Nc1c(F)cccc1F,-7.9
COc1cc(/C=C/C(=O)CC(=O)/C=C/c2ccc(O)c(OC)c2)ccc1O,10.5
NC(=O)CSc1nc2ccccc2n1Cc1ccccc1F,0.9
O=C(NO)c1ccc(C(=O)N/N=C/c2cccc3ccccc23)cc1,-19.6
COC(=O)CCCCCCC(=O)N/N=C/c1ccc(OCCO)cc1,17.6
O=C(CCCCCC(=O)N/N=C/c1ccc(O)c2ccccc12)NO,-1.9
CCOC(=O)c1c(NC(=S)Nc2cc(OC)c(Cl)cc2OC)sc(C)c1-c1ccccc1,4.9
COc1ccc(CCNC(=S)n2cc(C)cn2)cc1OC,6.7
CC1(C)[C@H]2CC=C(/C=N\NC(=O)c3cccc(C(=O)NO)c3)[C@@H]1C2,-20.0
C[C@@H]1CC[C@]2(C(=O)O)CC[C@]3(C)C(=CCC4[C@@]5(C)CC[C@@H](O)[C@](C)(C(=O)O)C5CC[C@]43C)C2[C@H]1C (stereo partly specified),-13.1
Cc1ccc(=O)n(-c2ccccc2)c1,-6.4
O=C(CSc1n[nH]c(-c2ccc(Cl)cc2)n1)Nc1cccc(F)c1,10.9
N#Cc1sc2c(c1OC(=O)c1cccs1)c(=O)n(-c1ccccc1)c(=S)n2-c1ccccc1,12.1
CC1CCC2(C)C(CC(O)C(O)C2(O)CO)C1(C)CCc1ccoc1 (stereo unspecified),-9.2
O=C(CCCCCCC(=O)Nc1ccccc1O)N/N=C/c1ccc(N(c2ccccc2)c2ccccc2)cc1,15.0
O=C(CCCCC(=O)N/N=C/c1ccc(O)c(O)c1O)NO,76.0*
COc1ccc(C(=O)Nc2cccc(N=[N+]=[N-])c2)cc1,-27.3
O=C(O)c1cccc(CSc2n[nH]c(-c3ccc(Cl)cc3)n2)c1,-22.3
O=c1c(-c2ccc(O)cc2)coc2cc(O)cc(O)c12,13.1
Cc1ccc(NC(=O)c2ccc(S(=O)(=O)N3CC(C)CC(C)C3)cc2)c(C(=O)c2ccccc2)c1 (stereo unspecified),9.1
C[C@H]1CN([C@@H](C)CO)C(=O)c2cc(NS(=O)(=O)c3cccs3)ccc2O[C@@H]1CN(C)Cc1ccc(-c2ccccc2)cc1,71.6*
O=C(N/N=C/[C@H](O)[C@H](O)[C@@H](O)[C@@H](O)CO)c1ccccc1O,9.9
COc1cc(/C=C/c2ccc(OC)cc2OC)cc(OC)c1,51.3*
SMILES,EZH2 inh
C[C@H]1[C@H](C)CC[C@]2(C(=O)O)CC[C@]3(C(=O)O)C(=CCC4[C@@]5(C)CC[C@H](O[C@@H]6O[C@@H](C)[C@H](O)[C@@H](O)[C@H]6O)C(C)(C)C5CC[C@]43C)[C@H]12 (stereo partly specified),19.1
O=C(OCc1ccccc1O[C@@H]1O[C@H](CO)[C@@H](O)[C@H](O)[C@H]1O)c1c(O)cccc1O[C@@H]1O[C@H](CO)[C@@H](O)[C@H](O)[C@H]1O,2.0
CN(CC(N)=O)S(=O)(=O)c1ccc2ccccc2c1,0.9
O=C(O)CCCCCCC(=O)N/N=C/c1ccc(F)cc1,7.2
CC1(C)CC[C@]2(C(=O)O)CC[C@]3(C)C(=CCC4[C@@]5(C)C[C@@H](O)[C@H](O)C(CO)(CO)C5CC[C@]43C)C2[C@@H]1O (stereo partly specified),43.9
OCCCNc1nc(-c2ccccc2Cl)c2cc(Br)ccc2n1,-2.2
CC(C)(Sc1ccc(CCN(CCCCC2CCCCC2)C(=O)NC2CCCCC2)cc1)C(=O)O,85.7*
COc1cc(O)c2c(=O)c(OC)c(-c3cc(O)c(OC)c(OC)c3)oc2c1,-16.8
CCCCOC(=O)c1ccc(N)cc1,4.1
COC(=O)CCCCCCC(=O)N/N=C/c1cccc(Oc2ccccc2)c1,55.6*
CC1OC(Oc2ccc(-c3cc(=O)c4c(O)cc(OC5OC(CO)C(O)C(O)C5O)cc4o3)cc2)C(O)C(O)C1O (stereo unspecified),8.8
Cc1cc(SCC(=O)Nc2ccc(SC(F)F)cc2)nc2ccccc12,4.7
Oc1c(C(Nc2ccccn2)c2c(F)cccc2Cl)cc(Cl)c2cccnc12 (stereo unspecified),-52.3
CS(=O)(=O)N(CC(=O)Nc1cccc(Br)c1)c1cccc(Cl)c1,9.0
CC(C)(C)c1cc(-c2csc(-c3ccno3)n2)cc(C(C)(C)C)c1O,-222.8
Cc1ccc(S(=O)(=O)NC(C)C(=O)Nc2cccc(C(F)(F)F)c2)cc1 (stereo unspecified),-1.6
OC[C@H]1O[C@@H](OC(CCCCc2ccc(O)cc2)CCc2ccc(O)cc2)[C@H](O)[C@@H](O)[C@@H]1O (stereo partly specified),73.3*
Cc1ccc(/C=C/c2ccc(=O)n(Cc3ccccc3Cl)n2)cc1,70.1*
CCCCCCCCCCC(C)(C)C(=O)Nc1c(OC)cc(OC)cc1OC,84.8*
OCC1(CO)COC(COc2ccccc2)=N1,5.1
O=C(/C=C/c1ccc(OCc2ccc(Cl)cc2)cc1)NO,-18.7
Cc1cc(=O)c2c(O)c3c(O)cc(O)c4c5c(O)cc(O)c6c(O)c7c(=O)cc(C)c8c1c2c(c34)c(c65)c78,64.3*
Cc1ccc(OCc2nc(N)nc(N(C)C)n2)cc1C,5.7
CCCCN(CCCC)c1ccc(/C=N/NC(=O)CCCCCCC(=O)OC)cc1,79.5*
O=c1c(O)c(-c2ccc(O)c(O)c2)oc2cc(O)cc(O)c12,61.9*
CCCCCCN(CCCCCC)C(=O)Cc1c(-c2ccc(F)cc2)[nH]c2ccccc12,20.4
COC(=O)c1ccccc1NC(=O)CNC(=O)c1ccccc1,-6.9
CCOC(=O)Cc1[nH]nc2c1C(C1CC=CCC1)C(C#N)=C(N)O2 (stereo unspecified),0.1
